Test results published in PubChem BioAssay AID1159568 (Broad Institute, 2015).
Entries with a potency or affinity are not part of this list. Records with an inconclusive call do not appear. Activity calls are given as the source filed them.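 Rule for the calls: active = signal loss with an EC50 at or below twice the highest valid dose for that sample; inconclusive = flat curve with 30 to 70% inhibition, or poor fit; inactive = the rest.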

test: Dd2 parasite growth inhibition in erythrocytes – SYBR Green, dry powder samples, set 9, dose response (AID 1159568); conditions: P. falciparum Dd2 in erythrocytes, 72 h; series mostly up to 19.5 µM

outcome, inactive:
Cc1noc(C)c1S(=O)(=O)N(C)C[C@H]1OCc2cn(nn2)CCCC(=O)N([C@@H](C)CO)C[C@@H]1C
COc1ccc(CNC(=O)C[C@H]2CC[C@@H](NC(=O)CN(C)C)[C@H](CO)O2)cc1
COCC(=O)N1C[C@H](C)[C@@H](OC)CN(C)C(=O)c2ccc(NC(=O)Nc3cccc(F)c3)cc2OC[C@@H]1C
CC(C)[C@@H]1COCc2cnnn2CCC[C@H](C)C(=O)N1
C[C@H]1CN([C@@H](C)CO)C(=O)CCCn2cc(nn2)CO[C@H]1CN(C)C(=O)Nc1cccc2ccccc12
COc1cccc(NC(=O)N[C@@H]2CC[C@H](CC(=O)N3CCN(C)CC3)O[C@@H]2CO)c1
COc1ccc(NC(=O)N(C)C[C@H]2Oc3ccc(NC(=O)CCN4CCOCC4)cc3C(=O)N([C@H](C)CO)C[C@@H]2C)cc1
O=C(NCc1ccc2c(c1)OCO2)[C@@H]1[C@@H](CO)[C@@H]2Cn3c(cccc3=O)[C@H]1N2Cc1cncnc1
